Screens from PubChem BioAssay.
DT40 TDP1 no CPT = qHTS for Inhibitors of human tyrosyl-DNA phosphodiesterase 1 (TDP1): qHTS in cells in absence of CPT; DT40 Tdp1-/- hTDP1 cells, no CPT, ATP luminescence, 48 h; Potency, µM (doses to about 46.2 µM), hits mostly inhibitors; actives 15% (n = 420,000); AID 686978, 2013; further: nearly all actives have a fitted effect of over 55% in size
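Camptothecin absent (DMSO only). Human TDP1-complemented DT40 knockout cells, 400 cells/well, 37 °C for minimum 48 hr; ATP measured via CellTiter-Glo, 30 min dark incubation, luminescence.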
DT40 TDP1 CPT = growth inhibition of DT40 Tdp1-/-;hTDP1 cells with camptothecin (screen for TDP1 inhibitors); chicken DT40 Tdp1-/-;hTDP1 cells + 20 nM CPT, ATP luminescence, 48 h; Potency, µM (top dose mostly 46.2 µM), hits mostly inhibitors; actives 12% (n = 420,000); further: nearly all actives have a fitted effect of over 55% in size
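Chicken DT40 Tdp1-/- cells stably complemented with human TDP1 were seeded at 400 cells/well in medium containing 20 nM camptothecin, exposed to pin-transferred compounds, and grown at 37 °C for at least 48 hr. Viability was read as ATP luminescence.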
D3 antag = blocks the human D3 dopamine receptor; actives 2.5% (n = 360,000); D3R cells, DiscoveRx beta-arrestin luminescence, antagonist mode; hits give low values; max response, negative = inhibition, %; P35462; AID 652054; in the data active means max response below about -50%; inconclusive means no clear call, values can overlap the other calls
Target sequence (P35462 whole entry, looked up): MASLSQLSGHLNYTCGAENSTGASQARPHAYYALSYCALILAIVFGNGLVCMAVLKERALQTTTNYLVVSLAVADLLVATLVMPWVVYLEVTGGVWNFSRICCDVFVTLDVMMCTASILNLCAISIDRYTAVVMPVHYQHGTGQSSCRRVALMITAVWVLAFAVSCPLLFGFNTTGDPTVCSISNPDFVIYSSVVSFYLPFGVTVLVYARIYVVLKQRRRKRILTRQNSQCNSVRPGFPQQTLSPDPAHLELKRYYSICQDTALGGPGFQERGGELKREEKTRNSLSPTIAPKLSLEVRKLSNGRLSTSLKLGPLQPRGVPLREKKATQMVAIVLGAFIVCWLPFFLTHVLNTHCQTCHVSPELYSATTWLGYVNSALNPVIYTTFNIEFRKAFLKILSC
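Cells plated overnight at 1500 cells/well, then exposed to library compounds with dopamine controls for 90 minutes at 37 degrees C. DiscoveRx reagent added for 30–60 minutes at room temperature; luminescence read, quantitative HTS format.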
D3 ag = D3 dopamine receptor (human) agonism; P35462; D3R DiscoveRx beta-arrestin cells, luminescence, 90 min; max activation, %; actives 0.58% (n = 410,000); AID 652048; in the data active means max activation above about 30%
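Agonist mode: compounds and dopamine controls were applied to plated cells for 90 min at 37 degrees C after an overnight attachment at 1500 cells/well. Luminescent read-out followed 30 - 60 minutes at room temperature with DiscoveRx detection reagent.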
IL-1B inflam inh = inflammasome signaling inhibition, IL-1 beta readout. THP-1 LPS/ATP IL-1B secretion, AlphaLISA, 16 h; hits give low values. activity change, % at 57.5 µM. actives 4.7% (n = 360,000). AID 743279; in the data active means activity change below about -50%; inconclusive means mostly about -30% to -49%
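Secreted IL-1B measured by AlphaLISA bead assay after 16 h compound exposure of THP-1 cells; compounds (final up to 57.5 uM) added 1 h before LPS (250 ng/mL) and ATP (1.25 mM) stimulation; lower signal means less secretion.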
ClpP mod = qHTS Assay for Activators of ClpP; AID 651965, 2013; ATP-dependent Clp protease proteolytic subunit (Bacillus subtilis (strain 168)), P80244; purified B. subtilis ClpP, FRET peptide cleavage, 20 min; Potency, µM (series often up to 57.5 µM); actives 1.9% (n = 340,000); active means well fitted falling curve with a large enough effect; inconclusive means small, poorly fitted or top-dose-only effect; inactive means no such curve, though single readings can be large or run the other way; further: the source files actives as falling curves though it sought activators and does not explain the sign; nearly all actives have a fitted effect of over 65% in size
Target sequence (P80244 whole entry, looked up): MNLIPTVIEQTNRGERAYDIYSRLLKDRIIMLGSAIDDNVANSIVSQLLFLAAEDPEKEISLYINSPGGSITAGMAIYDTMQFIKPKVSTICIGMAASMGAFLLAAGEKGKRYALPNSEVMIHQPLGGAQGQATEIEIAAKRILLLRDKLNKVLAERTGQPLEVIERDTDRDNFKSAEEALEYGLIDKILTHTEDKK
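ClpP 10 microg/mL final, pH 8 Tris/KCl buffer with BSA, glycerol, Tween-20; compound pinned in; FRET-FV substrate; RT 20 min; Ex320/Em430; ΔFRET vs ADEP 5.8 microM, DMSO, no enzyme.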
A number is an active result; . = inactive; ? = inconclusive; / = not tested or not shown. Shown are actives, neighbours in structure and some others; about 21% of the full set was active somewhere. Unless noted, the call rests on the fitted dose curve; in most records, active means well fitted inhibition curve with a large enough effect; inconclusive means small, poorly fitted or top-dose-only effect; inactive means flat fitted curve, though single readings scatter.

SMILES	DT40 TDP1 no CPT	DT40 TDP1 CPT	D3 antag	D3 ag	IL-1B inflam inh	ClpP mod
COC(=O)c1ccc(Nc2cc(C)nc3ccc(C)cc23)cc1	21µM	15µM	.	.	-93	.
CC(=O)OC1CCC2(C)C3CCC4(C)C(CC5CCCCC54C(C)=O)C3CC(=O)[C@@]2(O)C1 (stereo partly drawn)	?	.	/	/	/	/
CC(CC(=O)O)CC(=O)Nc1cc(C(F)(F)F)cc(C(F)(F)F)c1 (stereo not drawn)	.	.	.	.	/	/
Cc1ccc(C(=O)CNc2cccc([N+](=O)[O-])c2)cc1	.	.	.	.	.	/
COc1cccc(CN(C)C(=O)c2cc(COc3c(F)cccc3F)on2)c1	.	.	.	.	.	/
CC(C)(C)NC(=O)CSc1ncnc2c1nnn2Cc1ccccc1Cl	?	?	.	.	-60	.
COc1ccc2c(c1OC)C(=O)OC2Nc1nc2ccccc2s1 (stereo not drawn)	.	.	.	.	.	.
CCc1cc2c(=O)c(-c3cnn(-c4ccccc4)c3)c(C)oc2cc1OCC(=O)Nc1cccc(C)c1	5.2µM	3.3µM	.	.	.	.
Cc1cccc(NC(=O)CN2C(=O)N/C(=C/c3cc(C)n(C(C)C)c3C)C2=O)c1	?	?	.	.	.	.
COc1ccccc1N1CCN(C(=O)CCNS(=O)(=O)c2ccc(Br)s2)CC1	18µM	23µM	.	.	.	.
CN(C)CCCN(C(=O)c1ccc([N+](=O)[O-])o1)c1nc2cc3c(cc2s1)OCO3	?	18µM	.	.	.	.
O=C(COC(=O)Cc1ccc(S(=O)(=O)N2CCOCC2)s1)Nc1ccccc1	?	.	.	.	?	/
CCOC(=O)N1CCN(C(=O)c2cc3c(-c4cccc(OC)c4)nn(C)c3s2)CC1	23.1µM	?	.	.	-66.9	/
O=C(CNc1cccc2ccccc12)N/N=C/c1cccc(Oc2ccccc2)c1	26µM	?	.	.	.	.
O=C(Nc1ccccc1)N1CC[C@@]2(CCCN(C(=O)c3cccc(F)c3)C2)C1	.	.	/	/	/	/
COc1cccc(-n2nnnc2SCC(=O)Nc2ccccc2OC)c1	.	.	.	.	.	.
O=S(=O)(c1ccc(Br)s1)N1CCN(c2ncccn2)CC1	?	?	-79	.	.	.
C/C(=N/NC(=S)Nc1cccc(C)c1)c1cccc([N+](=O)[O-])c1	13µM	12µM	.	.	.	.
Cc1cc(NC(=O)C(C)SCC(=O)Nc2cc(C(F)(F)F)ccc2N2CCOCC2)no1 (stereo not drawn)	?	.	.	.	.	/
CC(=O)c1cc(F)c(N2CCN(C(=O)Cc3ccccc3)CC2)cc1C	15µM	15µM	.	.	.	.
COc1cccc(/C=C(\C#N)C(=O)Nc2ccc(NC(C)=O)cc2)c1OC	.	.	/	.	/	.
O=C1NC(=S)S/C1=C\c1ccc(SCc2ccco2)o1	?	18µM	.	.	.	.
COCCCNC(=O)c1ccccc1N(Cc1ccccc1)S(=O)(=O)c1ccccc1	?	.	.	.	.	.
Cc1cccc(N2C(=O)N3[C@H]4c5ccccc5OC[C@@H]4[C@@H](c4ccccc4)[C@@]3(C)C2=O)c1	?	.	.	.	.	.
CCOC(=O)NC(=O)/C(C#N)=N\Nc1ccc(Cl)cc1	.	.	.	.	.	.
SMILES	DT40 TDP1 no CPT	DT40 TDP1 CPT	D3 antag	D3 ag	IL-1B inflam inh	ClpP mod
O=C(Nc1ccc2ccccc2c1)c1cn(-c2ccccc2)nc1-c1cccs1	?	?	?	.	.	32µM
O=C(c1cccc(S(=O)(=O)NCc2ccccc2)c1)N1CCN(c2ccc(F)cc2)CC1	?	?	.	.	.	.
Cc1cc(Nc2cccc(Cl)c2)nc2ccc(NC(=O)c3cncc(Br)c3)cc12	5.2µM	4.6µM	/	.	/	.
O=C(c1ccc(Nc2nc3ccccc3n3nnnc23)cc1)N1CCN(c2ccc(F)cc2)CC1	9.2µM	10µM	/	.	/	.
CC(C)c1ccc(S(=O)(=O)c2cnc(SCC(=O)Nc3ccc4c(c3)OCCO4)[nH]c2=O)cc1	.	.	/	.	/	.
Cc1ccc(NC(=O)C2(NC(=O)c3ccccn3)CCCCC2)cc1Br	?	20.6µM	.	.	.	.
CCOC(=O)c1sc(NC(=O)c2ccc(S(=O)(=O)N3CCCCCC3)cc2)nc1-c1ccccc1	1µM	?	.	.	.	?
CC(=O)N(CCC(c1ccccc1)c1ccco1)Cc1cccs1 (stereo not drawn)	?	15µM	.	.	.	.
O=C(c1ccc(Cn2c(=S)[nH]c3ccc(N4CCOCC4)cc3c2=O)cc1)N1CCN(c2ccc(F)cc2)CC1	16.4µM	16.4µM	.	.	.	20µM
CC(C)CC1NC(=O)N(Cc2nc3ccccc3s2)C1=O (stereo not drawn)	?	.	.	.	.	/
Fc1ccc(NCc2ccccc2-c2nnc(-c3ccccc3Cl)o2)cc1	?	.	/	.	/	.
CCCCNC(=O)CSc1nnc(-c2cccc(S(=O)(=O)N3CCOCC3)c2)o1	.	.	.	.	?	.
O=C(Nc1ccc(Oc2ncccn2)cc1)c1ccco1	.	.	.	.	.	.
CCn1c(C(=O)N2CCCC(C(=O)NCCCc3ccccc3)C2)cc2sccc21 (stereo not drawn)	?	20.6µM	.	.	?	.
COc1ccc(C(C(=O)NCc2ccccc2)n2c(-c3ccccn3)nc3ccccc32)cc1 (stereo not drawn)	?	16µM	.	.	.	.
CN(CCc1ccccc1)C(C(=O)c1ccc2c(c1)OCO2)c1nnnn1-c1ccccc1NC(=O)OC(C)(C)C (stereo not drawn)	16.4µM	14.6µM	.	.	.	.
CCOC(=O)C1CCN(C(=O)c2cccc(S(=O)(=O)NCc3ccccc3)c2)CC1	?	.	.	.	.	.
CC1CCCN(C(=O)CN(c2ccccc2)S(=O)(=O)c2ccc(F)cc2)C1 (stereo not drawn)	.	.	.	.	.	.
Cc1cc(C)n(C(C)CC(=O)N2CCc3ccccc32)n1 (stereo not drawn)	?	.	.	.	.	.
Cc1cccc(NC(=O)CSc2nnc(N)s2)c1	.	.	/	.	/	.
S=c1[nH]nc(Cn2cnc3ccccc32)n1-c1ccccc1Cl	.	.	.	.	.	.
CCOc1ccc(-n2c(=O)c3sccc3n(Cc3ccc(C)cc3)c2=O)cc1	?	?	.	.	.	.
COc1ccc(NC(=O)N(Cc2cc3ccc(OC)cc3[nH]c2=O)CC2CCCO2)cc1 (stereo not drawn)	13µM	18µM	.	.	.	/
COc1ccc(NC(=O)NN(C(=O)c2ccccc2)C(C)(C)C)cc1	.	.	.	.	.	25.1µM
C=CCNC(=S)N/N=C/c1cn(-c2ccccc2)nc1-c1ccc(OC)cc1	9.2µM	.	.	.	.	.
O=C(C[n+]1cnn(CC(=O)c2ccc(Cl)cc2Cl)c1)c1ccc([N+](=O)[O-])cc1	?	?	.	.	-71	.
CCC(C)c1nc2c(c(N3CCC3=O)c1-c1ccccc1)CCCC2 (stereo not drawn)	?	18µM	.	62	.	.
CSc1ncccc1C(=O)OCC(=O)N(CC(C)C)c1c(N)n(Cc2ccccc2)c(=O)[nH]c1=O	.	.	.	.	.	.
